The conditions of assay [1]: Ebola virus entry assay, blue channel (ratio component).
The nature of assay [2]: qHTS assay for measurement of the activity of small molecule inhibitors on Zika virus induced Caspase-3 activity in human iPSC derived neural progenitor cells (hNPCs) (AID 1224857). Also: nearly all actives have a fitted effect of over 65% in size. The note with it: hNPCs ZIKV-induced caspase-3/7, Caspase-Glo luminescence, 6 h; series mostly up to 45.7 µM. A digest of the protocol: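 Percent inhibition of virus-induced caspase-3/7 luminescence (Caspase-Glo), scaled between uninfected cells and Zika-infected cells. hNPCs received compound 1 hr before ZIKV at 2 FFU/cell, with 6 hours infection at 37 C.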
(In general: Quantitative high-throughput screening tests each substance at several concentrations.)

Assay [3] in a line: qHTS assay for measurement of the activity of small molecule inhibitors on Zika virus induced Caspase-3 activity in human astrocytoma cells (AID 1224859). The note with it: SNB-19 ZIKV-induced caspase-3/7, luminescence, 6 h; series mostly up to 45.7 µM. A digest of the protocol:
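Luminescent caspase-3/7 read-out (30 min reagent, room temperature) in human SNB-19 cells infected 6 h with ZIKV (2 FFU/cell) after 1 h compound pre-incubation; Data were normalised to uninfected and infected wells.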

The conditions of assay [4]: Ebola virus entry reporter assay, green channel fluorescence.
For assay [5] the following is noted: Ebola virus entry cell assay, ratio channel.

Records with an inconclusive call do not appear. For some assays here: Results with a measured potency or affinity are listed apart. Active and inactive are the calls of the source.

Here are results for 39 molecules from PubChem BioAssay (NCATS).

For `CCOC(=O)CC(SP(=S)(OC)OC)C(=O)OCC` (stereo not given), the outcome in assay [1], in assay [2] and in assay [3] was inactive.

For the molecule `O=C1c2ccccc2C(=O)c2ccccc21`, the outcome in assay [1], in assay [2] and in assay [3] was inactive.

`CC(=O)C1CCOC1=O` (stereo not given): the result in assay [1], in assay [2] and in assay [3] was inactive.

`CCCCCCC(=O)CCCCCC/C=C/C[C@@H](O)[C@H](O)[C@@](N)(CO)C(=O)O`: the result in assay [1], in assay [2] and in assay [3] was inactive.

For the molecule `CCC(C)C(C)(COC(N)=O)COC(N)=O` (stereo not given), the result in assay [1], in assay [2] and in assay [3] was inactive.

Regarding `C[C@@H]1CC2=CC(=O)CC[C@@H]2[C@H]2CC[C@@]3(C)[C@@H](CC[C@]3(C)O)[C@@H]21`, the outcome in assay [1], in assay [2] and in assay [3] was inactive.

Consider `C[C@]12CCC(=O)C=C1CC[C@@H]1[C@@H]2CC[C@]2(C)C(=O)CC[C@@H]12`, for which the result in assay [1], in assay [2] and in assay [3] was inactive.

Take `CN1CCC(O)(c2ccc(F)cc2)C(C(=O)c2ccc(F)cc2)C1` (stereo not given): the result in assay [1], in assay [2] and in assay [3] was inactive.

For `C#C[C@]1(O)CC[C@H]2[C@@H]3CCC4=CC(=O)CC[C@]4(C)[C@H]3CC[C@@]21C`, the result in assay [1], in assay [2] and in assay [3] was inactive.

With `C[C@H](N)C(=O)c1ccccc1`, the result in assay [1], in assay [2] and in assay [3] was inactive.

Regarding `NNc1ccccc1`, the outcome in assay [1], in assay [2] and in assay [3] was inactive.

With `Nc1nc(N)nc(NC2CC2)n1`, the result in assay [1], in assay [2] and in assay [3] was inactive.

For `Nc1ccccc1`, the result in assay [1], in assay [2] and in assay [3] was inactive.

For `O=C1OC(CCN2CCCCC2)OC1(c1ccccc1)c1ccccc1` (stereo not given), the outcome in assay [1], in assay [2] and in assay [3] was inactive.

Regarding `Clc1ccc(C(c2ccc(Cl)cc2)C(Cl)(Cl)Cl)cc1`, the result in assay [1], in assay [2] and in assay [3] was inactive.

In the case of `CCN[C@@H](C)Cc1cccc(C(F)(F)F)c1`, the outcome in assay [1], in assay [2] and in assay [3] was inactive.

Turning to `CCCCC/C=C\C/C=C\C/C=C\C/C=C\CCCC(=O)NCC(=O)O`, the outcome in assay [1], in assay [2] and in assay [3] was inactive.

Take `O=C1OC(c2ccc(O)c(S(=O)(=O)O)c2)(c2ccc(O)c(S(=O)(=O)O)c2)c2c(Br)c(Br)c(Br)c(Br)c21`: the result in assay [1], in assay [2] and in assay [3] was inactive.

As to `COc1c2c(cc3c1OCO3)CCN(C)C2`, the outcome in assay [1], in assay [2] and in assay [3] was inactive.

As for `ClCCN1CCCC1`, the result in assay [1], in assay [2] and in assay [3] was inactive.

On to `COc1ccc2c(c1OC)C(=O)O[C@H]2[C@@H]1c2cc3c(cc2CCN1C)OCO3`, for which the outcome in assay [1], in assay [2] and in assay [3] was inactive.

With `O=C(N/N=C/c1ccc([N+](=O)[O-])o1)c1cc([N+](=O)[O-])cc([N+](=O)[O-])c1O`, the result in assay [1], in assay [2] and in assay [3] was inactive.

`O=C(O)c1ccc(=O)[nH]c1`: the result in assay [1], in assay [2] and in assay [3] was inactive.

Take `COc1ccc2c3c1O[C@H]1[C@H](O)CC[C@H]4[C@@H](C2)N(C)CC[C@@]341`: the outcome in assay [1], in assay [2] and in assay [3] was inactive.

Turning to `CCC(CC)(CNC(=O)CCCO)c1cccc(OC)c1`, the result in assay [1], in assay [2] and in assay [3] was inactive.

Take `C[C@@H](N)[C@@H](O)c1ccccc1`: the result in assay [1], in assay [2] and in assay [3] was inactive.

With `C[C@]12CC[C@H]3[C@@H](CCC4=CC(=O)CC[C@@H]43)[C@@H]1CC[C@@H]2OC(=O)CCC1CCCCC1`, the outcome in assay [1], in assay [2] and in assay [3] was inactive.

Regarding `c1ccc2c(c1)sc1ccccc12`, the result in assay [1], in assay [2] and in assay [3] was inactive.

As to `COc1cccc(C(=O)CCN[C@@H](C)[C@H](O)c2ccccc2)c1`, the result in assay [1], in assay [2] and in assay [3] was inactive.

`CC(=O)OCC1=C(C(=O)O)N2C(=O)[C@@H](N)[C@H]2SC1`: the result in assay [1], in assay [2] and in assay [3] was inactive.

With `CN1C(=O)OC(C)(C)C1=O`, the outcome in assay [4] and in assay [5] was inactive.

As for `C[N+]1(CCF)[C@@H]2CC[C@H]1CC(OC(=O)C(O)(c1ccccc1)c1ccccc1)C2` (stereo not given in full), the result in assay [1], in assay [2] and in assay [3] was inactive.

In the case of `C[C@@H]1O[C@@H]1P(=O)(O)O`, the outcome in assay [4] and in assay [5] was inactive.

Consider `CC(C=CC1=C(C)CCCC1(C)C)=CC=CC(C)=CC(=O)O`, for which the molecule was classed as inactive in assay [4] and in assay [5].

For the molecule `CN[C@@H]1[C@H](O[C@H]2[C@H](O[C@H]3[C@H](O)[C@@H](O)[C@H](N=C(N)N)[C@@H](O)[C@@H]3N=C(N)N)O[C@@H](C)[C@]2(O)C=O)O[C@@H](CO)[C@H](O)[C@H]1O`, the call in assay [4] and in assay [5] was inactive.

Turning to `CC(C)(S)[C@@H](N)C(=O)O`, the call in assay [4] and in assay [5] was inactive.

As to `CCc1cc2c(s1)-n1c(C)nnc1CN=C2c1ccccc1Cl`, the outcome in assay [1], in assay [2] and in assay [3] was inactive.

On to `CC(=O)N1CCN(c2ccc(OC[C@H]3CO[C@](Cn4ccnc4)(c4ccc(Cl)cc4Cl)O3)cc2)CC1`, for which the call in assay [4] and in assay [5] was inactive.

`COP(=S)(OC)SCN1C(=O)c2ccccc2C1=O`: the outcome in assay [1] and in assay [3] was inactive.
